In PubChem BioAssay AID504332 (National Center for Advancing Translational Sciences (NCATS), 2011):
In all, about 350,000 compounds went through this assay and about 31,000 (8.9%) were called active. Another 15% or so got no clear call; they are omitted. For the sample, actives were picked, then their nearest neighbours and some compounds at random. A number with no mark means an inactive call. The call rests on the fitted dose curve; in most records, active means well fitted inhibition curve with a large enough effect; inconclusive means small, poorly fitted or top-dose-only effect; inactive means no such curve, though single readings can be large or run the other way.

The molecules below were run against Histone-lysine N-methyltransferase EHMT2 (Homo sapiens) (UniProt Q96KQ7) (assay: qHTS Assay for Inhibitors of Histone Lysine Methyltransferase G9a). Settings: G9a H3K9 monomethylation, AlphaScreen, 2 h; series mostly up to 59 µM; activity, negative = inhibition: at the top concentration.
Chain of Histone-lysine N-methyltransferase EHMT2 (Homo sapiens) (Q96KQ7 913-1193 limits assumed): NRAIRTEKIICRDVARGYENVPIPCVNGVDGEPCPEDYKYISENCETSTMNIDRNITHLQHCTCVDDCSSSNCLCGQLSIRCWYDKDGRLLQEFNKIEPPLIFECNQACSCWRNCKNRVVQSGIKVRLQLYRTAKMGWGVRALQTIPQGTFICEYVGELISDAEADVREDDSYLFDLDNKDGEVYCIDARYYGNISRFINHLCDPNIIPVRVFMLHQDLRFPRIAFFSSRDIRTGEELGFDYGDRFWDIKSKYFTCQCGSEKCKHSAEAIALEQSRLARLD
From the text: Methylated lysines, on the N-terminal tails of histone proteins serve as epigenetic markers to recruit factors that can then modify local chromatin structure to lead to functional consequences. G9a and other members of the SUV39 family of the SET domain-containing superfamily of histone lysine methyltransferases (HMT) have been identified to specifically methylate Lys9 of histone H3 (H3K9). G9a catalyzes the mono- and di-methylation of H3K9 in mammalian euchromatic regions, where the resulting H3K9me2 is indicative of transcriptional repression. […] The inhibition of G9a will result in transcriptional activation and work synergistically with DNA methyltransferase and histone deacetylase inhibitors, to kill cancer cells. This qHTS assay for identification of G9a inhibitors is a chemiluminescence based AlphaScreen (PerkinElmer). Methylation of biotinylated-histone peptide is measured through specific antibody-based detection, in conjunction with streptavidin-coated donor and anti-IgG antibody-coated acceptor beads. The method is particularly well suited for detection of inhibitors acting by the desired histone peptide competitive mechanism and is applicable to testing other HMTs. Although AlphaScreen has significant advantages with its utility in a variety of epigenetic target assays, the primary screening data provided in this deposition should be used with caution due to the prevalence of screening artifacts. An AlphaScreen counterscreen is highly recommended to be run against any putative actives to eliminate non specific artifacts. Alternatively, one can use other AlphaScreen assays in PubChem to filter out promiscuous hits. Quinn et al. A chemiluminescence-based method for identification of histone lysine methyltransferase inhibitors. Mol Biosyst 6(5): 782-8. 2010. PMID: 20567762 [2] Baell,Holloway. New substructure filters for removal of pan assay interference compounds (PAINS) from screening libraries and for their exclusion in bioassays. J Med Chem. 53(7):2719-40. 2010. PMID: 20131845 NIH Molecular Libraries Probe Production Network [MLPCN] NIH Chemical Genomics Center [NCGC] Structural Genomics Consortium (SGC) NIH Grant: 5U54 MH084681-02
To each well of a 1,536w plate, 2ul of HMT enzyme (final 20nM) were added, using a nanoliter dispenser. The G9a- and GLP-inhibitor BIX-01294 (CID: 25150857) are used as an intraplate control, with a 16-point titration in duplicate. A Kalypsys pin-tool transferred 23nl of library compound solution in DMSO to each well. Following a 15 min incubation of enzyme with compounds at room temperature, 1ul mixture of b-H3K9 peptide substrate (final 500nM) and SAM cofactor (final 20uM) were added. Reactions were allowed to proceed at room temperature for 2 hours. Methylated b-H3K9 peptide product was detected with 0.5 ug/mL rabbit polyclonal anti-monomethyl histone H3K9 antibody (Abcam Inc., Cambridge, MA) and 20 ug/mL each streptavidin-coated donor and anti-rabbit IgG acceptor AlphaScreen beads. Antibody and beads were added in a 1ul dispense, for a final volume of 4ul, and plates were incubated, protected from the light, for 10 min at room temperature. Microplates were then read on an EnVision multilabel plate reader using the 1,536 plate HTS AlphaScreen aperture (excitation time 80 ms, measurement time 240 ms).
Further: nearly all actives have a fitted effect of over 75% in size.
On the % scale 0 is the no-effect control and ±100 the full control effect; potency means the concentration at half of the fitted maximal effect.

Compound	activity, negative = inhibition	Potency
O=C(CCNC(=O)c1ccccc1)Nc1nc2ccccc2s1	-6.33% [at 0.501 µM] (inactive)	–
COc1cccc(NC(=O)COc2cc(C)cc3oc(=O)cc(C)c23)c1	-12.2% [at 102 µM] (inactive)	–
CCOc1ccc(CNC(=O)C2CCCN(S(=O)(=O)N(CC)c3ccc(OCC)cc3)C2)cc1 (stereo not drawn)	-17.3% (inactive)	–
COCCn1c(C)cc(C(=O)COC(=O)/C=C/c2cccc(OC)c2)c1C	–	44.7 µM (active)
CN(C)N=Nc1ccc2nc[nH]c2c1	–	1.78 µM (active)
NC(=O)c1ccc(Nc2ccc3c(c2)CCC3)c([N+](=O)[O-])c1	20.1% [at 102 µM] (inactive)	–
Cc1ccc(-c2nc(CS(=O)CC(=O)NC3CCCC3)c(C)o2)cc1 (stereo not drawn)	–	70.8 µM (active)
CC1(C)Cc2ccccc2-c2[nH]c(=S)[nH]c(=O)c21	–	10 µM (active)
CCC1C(=O)c2ccccc2N(C)C1=O (stereo not drawn)	11.9% (inactive)	–
CCN(CC)CCCNC(=S)N(CCO)Cc1cc2cc3c(cc2[nH]c1=O)OCO3	-0.221% [at 102 µM]	–
COc1cc(Br)c(-c2sc(Nc3ccccc3)n[n+]2-c2ccccc2)cc1OC	–	28.2 µM (active)
Cc1n[nH]c(=O)c2c(NC(=O)CSc3ccccc3F)oc(C)c12	–	31.6 µM (active)
COc1ccc(NS(=O)(=O)c2ccc3oc(SCC(N)=O)nc3c2)cc1	-10.5% [at 102 µM]	–
COC(=O)c1cccc(-n2[nH]nnc2=S)c1	–	8.91 µM (active)
COc1ccc(-c2noc(C(C)NS(=O)(=O)c3ccc(NC(C)=O)cc3)n2)cc1 (stereo not drawn)	22.5% [at 102 µM]	–
COc1ccc(-c2cc(-c3ccc(F)cc3)nc3c2COc2ccccc2-3)cc1	21.3% (inactive)	–
O=C(CNS(=O)(=O)c1ccccc1)N1CCN(C(=O)c2ccco2)CC1	-0.876% (inactive)	–
O=C(COC(=O)c1ccccc1C(=O)N1CCN(c2ccccc2)CC1)NCc1ccccc1	2.03% [at 102 µM]	–
CCOc1ccc(N2CC(C(=O)NCCN3C(=O)S/C(=C\c4cccnc4)C3=O)CC2=O)cc1 (stereo not drawn)	–	39.8 µM (active)
CCOC(=O)c1ccc(NC(=O)CC2C(=O)N(c3ccccc3)C(=O)N2Cc2cccs2)cc1 (stereo not drawn)	3.95% (inactive)	–
CCN(CC)C(=O)c1nc[nH]c1C(=O)N(C)Cc1ccccc1	-4.89% [at 2.33 µM] (inactive)	–
Cc1c(O)c(C)c2c(c1O)C(=O)C[C@@H](c1ccccc1)O2	17.8% [at 2.33 µM] (inactive)	–
CN(C)/C=C1\C=C(c2ccccc2)OC1=O	–	39.8 µM (active)
COc1ccc(Cl)cc1S(=O)(=O)N1CCC(c2ccncc2)CC1	6.73% (inactive)	–

Compound	activity, negative = inhibition	Potency
Cc1cn(C)c(CC(=O)NCc2ccc(Cl)cc2)c1C(=O)O	5.99% (inactive)	–
O=C(Nc1cc(Cl)ccc1N1CCOCC1)c1ccc(N2CCCC2=O)cc1	-16.7% [at 102 µM] (inactive)	–
O=C(CSc1nc2c(c(=O)[nH]1)CN(Cc1ccc3c(c1)OCO3)CC2)Nc1cc(F)ccc1F	-25.9% (inactive)	–
N#Cc1ccc(-c2cccs2)nc1SCc1ccc(Br)cc1	49.5% (inactive)	–
Cc1ccc2c(c1)c1c(c(=O)n(-c3ccccc3)c(=O)n1CC(=O)c1ccc(Cl)cc1)n2C	-28.8% (inactive)	–
O=C(OCC(=O)c1c[nH]c2ccccc12)c1cccc(O)c1	-89.6% [at 102 µM] (inactive)	–
CCCC1OC23CCCCC2C(C#N)(C#N)C1(C#N)C(=N)O3 (stereo not drawn)	–	17.8 µM (active)
CCC(C)N(C(=O)COC(=O)c1nc(Cl)ccc1Cl)C1CCS(=O)(=O)C1 (stereo not drawn)	-0.744% [at 0.501 µM] (inactive)	–
Cc1cc2c(cc1S(=O)(=O)CCC(=O)Nc1ccc(OC(F)(F)F)cc1)OCC(=O)N2	-2.89% (inactive)	–
CC(=O)c1ccc2c(c1)c1ccccc1n2CC(C)C	85.8% [at 102 µM] (inactive)	–
CCN(CC)S(=O)(=O)c1ccc(-c2cn3ccc(C)cc3n2)cc1	4.83% [at 0.501 µM]	–
Cc1ccc2nc(COc3ccccc3NC(=O)Nc3ccc(F)c(Cl)c3)cc(=O)n2c1	7.81% (inactive)	–
Cc1ccccc1-c1nc(CS(=O)(=O)CC(=O)Nc2cc(Cl)cc(Cl)c2)c(C)o1	-2.38% (inactive)	–
CCCn1c(C2CCCN2c2nc(-c3ccc(C)cc3)cs2)nc2cc(Cl)c(N3CCCCC3)cc21 (stereo not drawn)	6.77% [at 102 µM] (inactive)	–
CC(=O)c1ccc(NC(=O)c2ccc(-n3cncn3)c([N+](=O)[O-])c2)cc1	15% [at 102 µM] (inactive)	–
Cc1cc(NC(=O)CC(C)C)cc(-c2nc3ncccc3o2)c1O	2.52% (inactive)	–
Cc1ccc(-c2nnc3c4ccccc4c(C)nn23)cc1NC(=O)c1cccc(Br)c1	6.92% (inactive)	–
O=C(Nc1ccon1)c1nc[nH]c1C(=O)NCc1ccccc1	4.11% [at 0.501 µM] (inactive)	–
COc1ccc2[nH]c(=O)c(-c3noc(-c4ccc(F)cc4)n3)cc2c1	-36.9% [at 12.7 µM] (inactive)	–
CC12CCC(=O)N1C(C(=O)Nc1ccc(F)c(F)c1F)CS2 (stereo not drawn)	13.3% [at 12.7 µM] (inactive)	–
COc1ccc(C(C)NC(=O)C2CCCC2)cc1 (stereo not drawn)	49.3% [at 102 µM] (inactive)	–
O=C(Nc1ccc2nc(SCC(=O)N3CCc4ccccc43)sc2c1)c1ccccc1F	33.7% (inactive)	–
CCc1cc2c(cc3c(=O)n(CC(=O)N4CCN(c5cc(Cl)ccc5C)CC4)nc(CC)n32)s1	-1.08% (inactive)	–
CC(C)c1cc(C(=O)N/N=C/C(Br)=C/c2ccccc2)n[nH]1	-9.73% [at 102 µM] (inactive)	–
